# Screening results deposited in PubChem BioAssay by Broad Institute.
# Rows were chosen to be rich in hits. Some 4.1% of all compounds tested hit in one or more screens of this group.
# NSD2 HMT inh: blocks human histone methyltransferase NSD2; NSD2 peptide methylation, AlphaScreen, 120 min; inhibition, % at 12.5 µM; 310,000 tested, 0.54% active; AID 743445; in the data active = inhibition above about 50%
# PglD inh: blocks C. jejuni PglD acetyltransferase activity; purified PglD enzyme, DTNB colorimetric CoA detection; inhibition, % at 12.5 µM; 360,000 tested, 0.098% active; AID 602405; in the data active = inhibition above about 16%, passing the limit was not always enough; inconclusive = no clear call, values can overlap the other calls
# CASP6 VEID inh: blocks human caspase-6 cleavage activity | purified caspase-6, Z-VEID-R110 cleavage fluorescence | AID 686996 | 350,000 tested, 0.53% active | P55212 | inhibition, % at 12.5 µM;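 active = mean inhibition across replicates at least about 35%, with every replicate also reaching that limit, limit read from the data; inconclusive = only one of the two criteria met; inactive = neither criterion met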;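 also: 0% = median of neutral control wells and 100% = no fluorescence left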
# Target sequence (P55212 24-179 limits assumed): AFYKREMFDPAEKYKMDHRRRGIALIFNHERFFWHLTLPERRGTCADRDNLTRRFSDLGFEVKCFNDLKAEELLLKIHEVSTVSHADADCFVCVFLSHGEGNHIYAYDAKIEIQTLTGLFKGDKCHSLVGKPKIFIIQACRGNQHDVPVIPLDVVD
# Target sequence (P55212 194-293 limits assumed): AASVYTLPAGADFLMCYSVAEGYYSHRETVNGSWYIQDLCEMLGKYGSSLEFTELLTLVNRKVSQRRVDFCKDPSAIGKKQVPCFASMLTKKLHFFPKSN
# Env fusion inh: HIV envelope-mediated fusion inhibition; AID 651610; HeLa-JRFL Env/CEM21 cell fusion, luciferase; 360,000 tested, 1.1% active; inhibition, % at 12.3 µM;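 active = mean replicate inhibition score of at least 50 and every replicate individually at or above 50; inconclusive = only one of the two criteria met; inactive = mean below 50 and not all replicates reaching 50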;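 also: 0% = plate neutral controls and 100% = maraviroc near 300 nM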
# CFTR F508del cor: CFTR F508del correction in bronchial cells; CFBE cells, YFP halide quenching; stimulated with forskolin plus potentiator P3; % fluorescence drop versus neutral controls; activity (quench increase), % at 7.58 µM; 350,000 tested, 0.36% active;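 active = mean added fluorescence quench of at least 8% versus neutral control, with both replicates also reaching 8%; inconclusive = only one of the mean or replicate conditions met; inactive = mean below 8% and not both replicates reaching 8%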;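 also: cells transiently co-express mutant CFTR-F508del with the halide-sensitive YFP; corrector assay measuring rescue of mutant channel to the surface after 24 h compound exposure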
# ALR H2O2 inh: human ALR oxidase inhibition via reduced H2O2; P55789; purified ALR, DTT oxidation, H2O2 HRP-luminol luminescence; 290,000 tested, 3.8% active; AID 485317; inhibition, % (test concentration not listed);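 active = mean replicate inhibition above about 79%, with every replicate also reaching it, limit read from the data; inconclusive = only one of the two criteria met; inactive = mean below limit and not every replicate reaching it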
# Target sequence (P55789 whole entry, looked up): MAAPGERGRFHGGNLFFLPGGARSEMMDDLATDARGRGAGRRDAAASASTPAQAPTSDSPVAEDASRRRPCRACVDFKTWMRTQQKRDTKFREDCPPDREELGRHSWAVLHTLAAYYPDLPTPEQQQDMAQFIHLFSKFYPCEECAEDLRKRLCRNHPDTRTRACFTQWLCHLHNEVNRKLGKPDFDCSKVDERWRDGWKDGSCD
# Alpha artifact: AlphaScreen assay artifact in NSD2 counter-screen; 1,500 tested, 9.4% active; AC35, µM (highest dose often 10 µM), for inactives: at the highest dose activity change, negative = signal loss; AlphaScreen artifact counterscreen, preloaded methylated H4 peptide; AID 1053174; shares compounds with NSD2 HMT inh; call rule not given here
# * hit, by the source's call; ? = inconclusive; nt = no result shown; [ ] = dose if it differs, or a comment.
SMILES,NSD2 HMT inh,PglD inh,CASP6 VEID inh,Env fusion inh,CFTR F508del cor,ALR H2O2 inh,Alpha artifact
O=C(OCc1ccc([N+](=O)[O-])cc1)c1cc(=O)c2ccccc2o1,115*,-3,2,-13,-3,-3,-1%
C/C(CC(=O)NCCCN1CCOCC1)=N\NC(=O)COc1ccc(Cl)cc1,65*,-2,nt,nt,nt,-6,-7%
O=C1NC(=O)/C(=C/c2cccc3ccccc23)S1,3,-4,9,1,-2,39,nt
Nc1nc(Nc2cccc(Cl)c2)n[nH]1,0,3,-6,-12,0,41,nt
CC1(C)CC(=O)C2=C(C1)Nc1cc3c(cc1C2c1ccc2c(c1)OCO2)OCO3 (stereo unspecified),nt,5,1,5,4,-24,nt
CCCC(C(=O)NC(C)(C)C)N(CC1CCCO1)C(=O)CNS(=O)(=O)c1ccc(F)cc1 (stereo unspecified),83*,1,-2,8,0,-5,-1%
COc1ccc(CCC(=O)Nc2ccc(S(=O)(=O)Nc3nccc(C)n3)cc2)cc1,76*,0,58*,1,1,-2,5%
CO[C@H]1CN(C)C(=O)c2cc(NS(=O)(=O)CC(F)(F)F)ccc2OC[C@@H](C)N(CC2CCCCC2)C[C@@H]1C,nt,4,nt,-5[16.7 µM],1,nt,nt
CCCNC(=O)N[C@@H]1CC[C@H](CCn2cc(C3CCCC3)nn2)O[C@@H]1CO,nt,0,-2,15[16.7 µM],0,nt,nt
C[C@@H]1CCCCO[C@H](CN(C)C(=O)Nc2ccc(F)cc2)[C@H](C)CN([C@H](C)CO)C(=O)c2cc(NS(=O)(=O)c3cccs3)ccc2O1,nt,8,1,-1[16.7 µM],-1,nt,nt
C[C@@H]1CN([C@H](C)CO)C(=O)Cc2cc(NC(=O)Nc3cccc4ccccc34)ccc2O[C@@H]1CN(C)Cc1ccc(C(=O)Nc2ccccc2N)cc1,nt,nt,-1,nt,-1,nt,nt
COc1cc(/C=C/C(=O)OCC(=O)NNC(=O)c2cc(Cl)ccc2OC)ccc1O,63*,-2,5,nt,4,19,2%
CCOc1ccc(S(=O)(=O)NCCN2CCOCC2)c2ccccc12,1,-7,nt,3,nt,-13,nt
Cc1cccc(OCCn2c(=S)[nH]c3ccccc32)c1,113*,3,nt,nt,nt,13,4%
CCC(C)NCCCCOc1ccc(Cl)cc1C (stereo unspecified),60*,-4,nt,0,nt,-4,-5%
Cc1cccc(Nc2nnc(-c3ccc(N4CCOCC4)c([N+](=O)[O-])c3)c3ccccc23)c1,53*,3,1,35,1,-12,-10%
CC(=O)c1cc(O)c2ccccc2c1O,79*,-11,38*,-33,-1,-2,-5%
COc1ccccc1/C=N/Nc1cc(N(C)C)nc(N(C)C)n1,100*,nt,0,14,1,5,-3%
O=C(NC1CCCC1)c1cc(-c2ccc(Cl)cc2Cl)on1,89*,6,nt,-66,0,2,-7%
CC1CN(c2nc3c(c(=O)n(Cc4ccc(Cl)cc4)c(=O)n3C)n2C)CC(C)O1 (stereo unspecified),116*,4,0,42,nt,5,-1%
COCCNc1c2c(nc3ccccc13)CCC2,1,2,7,-5,1,-4,nt
COc1cc(OC)c([N+](=O)[O-])cc1/C=N/NC(=O)c1ccncc1,81*,nt,15,7,0,30,0%
COc1ccc(N2CCOCC2)c(NC(=O)c2ccc3c(c2)OCO3)c1,53*,nt,-2,2,3,-3,-1%
Fc1ccc(-c2nc3c4ccccc4ccn3c2Cc2ccccc2)cc1,nt,1,-1,-6,-1,nt,nt
Cc1ccc(-c2cc(C(F)F)n3ncc(C(=O)N4CCCc5ccccc54)c3n2)cc1,-1,4,nt,-11,nt,-23,nt
SMILES,NSD2 HMT inh,PglD inh,CASP6 VEID inh,Env fusion inh,CFTR F508del cor,ALR H2O2 inh,Alpha artifact
CCOC(=O)C1=C(C)N=c2s/c(=C\c3ccc(O)c([N+](=O)[O-])c3)c(=O)n2C1c1ccccc1OC (stereo unspecified),72*,-3,3,3,-3,nt,-6%
NC1=C(Br)C(=O)c2ccccc2C1=O,57*,0,75*,-6,-3,-35,-4%
COc1ccc(/C=C2\CCCC3C2=NN(C(=O)c2ccco2)C3c2ccc(OC)c(OC)c2)cc1OC (stereo unspecified),2,-7,nt,nt,nt,-5,nt
CO[C@H]1CN(C)C(=O)c2cc(NC(=O)c3ccno3)ccc2OC[C@H](C)N(S(C)(=O)=O)C[C@H]1C,nt,-3,nt,16[16.7 µM],-1,nt,nt
CN(C)c1cc(N/N=C\c2ccccc2)nc(N(C)C)n1,103*,nt,1,15,-1,2,0%
CO[C@@H]1CN(C)C(=O)c2cc(NC(=O)NC3CCCCC3)ccc2OC[C@@H](C)NC[C@@H]1C,nt,1,2,nt,1,nt,nt
COCCNC(=O)[C@H]1[C@H](CO)[C@H]2Cn3c(cccc3=O)[C@@H]1N2Cc1cc(F)ccc1F,nt,-8,-8,nt,-5,nt,nt
O=C(C[C@@H]1C=C[C@@H](NC(=O)Cc2cccnc2)[C@H](CO)O1)Nc1ccc(-c2ccccc2)cc1,nt,nt,-1,nt,1,nt,nt
O=C(Nc1nccs1)c1ccc2nccnc2c1,125*,-5,nt,-91,nt,-17,-2%
CCC(=O)N1CC2(C1)[C@H](c1ccc(-c3ccccc3OC)cc1)[C@H](CO)N2C(C)=O,nt,nt,2,nt,-3,nt,nt
CCOC(=O)C1CCN(Cc2ccc(F)c(F)c2)CC1,0,nt,nt,0,nt,0,nt
COc1ccc(S(=O)(=O)N[C@H]2CC[C@@H](CC(=O)O)O[C@H]2CO)cc1,nt,-1,0,10[16.7 µM],-2,nt,nt
CN(C)CCNc1ncnc2oc(-c3ccccc3)c(-c3ccccc3)c12,51*,3,-10,2,1,-9,-6%
CCOC(=O)N1CCN(C(=O)CCCn2c(=S)[nH]c3ccccc3c2=O)CC1,0,0,nt,-22,nt,60,nt
CCC(=O)NCCSc1c[nH]c2ccccc12,0,6,nt,nt,nt,56,nt
COc1ccccc1CN(Cc1cc2cc3c(cc2[nH]c1=O)OCCO3)Cc1nnnn1Cc1ccco1,60*,-2,nt,8,nt,-23,-6%
O=C(O)CCC(=O)c1cccc2ccccc12,-1,2,nt,-32,nt,-2,nt
